Measured values as given in PubChem BioAssay AID493085 (Broad Institute, 2011).
Out of some 2,400 compounds screened, about 360 (15%) were called active. Not shown: some 5% with an inconclusive outcome.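 The calls were made as follows: active = falling-signal curve with half-maximal concentration at or below ten times the top tested dose; inconclusive = flat fit at 30 to 70% inhibition, or poor fit; inactive = signal rise, flat within 30%, or potency beyond limit.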 Only a sample is shown. Potency and affinity values are given separately.

Test: Tet-On RFP internal-standard readout, HSF1 screen, dose response, cell-based, NIH3T3 R4, HSE-GFP and Tet-On RFP, cherry-pick, set 3 (AID 493085);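 also: cells heat shocked 2 h at 42 °C with doxycycline to induce reporters; 0% = neutral control wells and -100% = didemnin B control at 400 nM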
Conditions: NIH3T3 R4 HSE-GFP/Tet-RFP reporter, fluorescence, 48 h; series mostly up to 19.5 µM; activity change, negative = inhibition: at the top concentration

Activity change, negative = inhibition, inactive:
CCN(CC)C(=O)COC(=O)c1ccc(C)c(NC(=O)c2ccco2)c1 2.46%, CN1CCN(C(=O)/C(=C\c2cccs2)NC(=O)c2ccco2)CC1 0.189%, Cc1ccc(N(Cc2cc3ccc(C)cc3[nH]c2=O)C(=O)c2cccs2)cc1 -2.97%, CC1CCCN(c2ncnc3c2cnn3-c2ccc(Cl)cc2)C1 (centres undefined) -12.2%, CCOC(=O)N1CCC(Nc2ncnc3c2cnn3-c2ccc(Cl)cc2)CC1 12.7%, c1ccc2c(Nc3nc(-c4ccncc4)nc4ccccc34)cccc2c1 4.7%, COc1cc(CCCN2CCNC[C@@H]2Cc2ccc(O)cc2)cc(OC)c1OC 15.6%, O=C(COC(=O)c1ccccc1-n1cnnn1)c1ccc(F)cc1 5.1%, COc1cccc(-n2c(N)c(-c3nc4ccccc4[nH]3)sc2=S)c1 -11.7%, COc1ccc(CC(=O)Nc2cc(C)on2)cc1 6.1%, COc1ccc(/C=C/C(=O)NC(=S)NCCc2ccc(OC)c(OC)c2)cc1 -0.406%, COc1ccc(Nc2nc(Nc3ccc(OC)cc3)nc(-n3[nH]c(=O)c(C)c3C)n2)cc1 8.07%, COc1ccccc1C(O)(C(=O)N(NC(C)=O)c1ccccc1)c1ccccc1OC -9.05%, Cc1cccc(-c2nnc(NC(=O)c3cccs3)s2)c1 -3.98%, Cc1c(C(=O)Nc2ccc(F)cc2)sc2ncn(CC(=O)N3CCCCC3)c(=O)c12 2.93%, O=C(Nc1cccc(S(=O)(=O)N2CCOCC2)c1)c1ccccn1 -1.87%, O=[N+]([O-])c1cccc(-c2nnc(-c3ccccc3)o2)c1 -12.8%, O=[N+]([O-])c1ccc(NCCOc2ccccc2Cl)nc1 -4.68%, O=C(c1cccs1)n1nc(-c2ccco2)nc1SCc1ccccc1 -5.18%, NNC(=O)c1ccc(O)cc1O 9.83%, COc1cc(=O)[nH]c(SCC(=O)Nc2nc3c(s2)CCCC3)n1 -0.723%, CN(C)CCNC(=O)c1cc2c(s1)-c1ccc(Cl)cc1SC2 14.3%, CCCCC(=O)Nc1cccc(NC(=O)c2cccc(Br)c2)c1 8.02%, O=C(Nc1nncs1)c1ccc(F)c(S(=O)(=O)N2CCCCC2)c1 -13.1%, Cc1ccc(-c2csc(NC(=O)c3ccc(S(=O)(=O)N4CCc5ccccc54)cc3)n2)cc1 -13.1%, O=C(Nc1nc(-c2cccs2)cs1)c1ccc(Cl)s1 -3.26%, COc1cc2c(cc1OC)C(C(=O)NC1CC1)C1c3ccccc3CCN1C2=O (centres undefined) -14.3%, NC(=S)N/N=C/c1cc([N+](=O)[O-])ccc1OCCOc1ccccc1 16.2%, CCC(C)c1ccc(OCc2ccc(C(=O)O)o2)cc1 (centres undefined) -8.68%, NS(=O)(=O)c1cccc(NC(=O)CNC(=O)CC23CC4CC(CC(C4)C2)C3)c1 -9.43%, CCOc1ccccc1C(=O)Nc1ccc(NC(=O)c2ccccc2)cc1 6.61%, Cc1cc(C(=O)COC(=O)c2ccco2)c(C)n1Cc1ccco1 0.924%, C=CCOc1ccn(C)c(=O)n1 0.171%, O=C1OC2(CCCCC2)OC(=O)C1=CNc1nccs1 -3.79%, Cc1ccc(C)c(N2CCN(CCN3CCCCC3)CC2)c1 -5.89%, Oc1ccccc1-c1nnc(-c2ccc(C(F)(F)F)cc2)o1 0.933%, COC(=O)C1=C(C)Nc2c(c(=O)n(C)c(=O)n2C)C1c1cccc(O)c1 (centres undefined) -4.13%, CCC(=O)N1C(C(=O)N2CCCC2)CSC1c1ccc(OC)cc1 (centres undefined) 20.6%, CNC(=O)Cn1nc(C)c2ccccc2c1=O 6.08%, O=C(CNC(=O)C12CC3CC(CC(C3)C1)C2)NCc1ccccc1 -1.98%, Cc1cc(C)cc(N(CC(=O)Nc2ccc(Br)cc2)S(=O)(=O)c2c(C)[nH]c(=O)[nH]c2=O)c1 3.96%, CCOc1ccccc1Nc1nnc(SCc2nnc(-c3cc(OC)c(OC)c(OC)c3)o2)s1 -1.36%, COc1ccc(-n2c(-c3cccc(OC)c3)nc(=S)c3c2CCCC3)cc1 -11.1%, COc1ccc(N2C(=O)C(C)(C)C2c2c(O)ccc3ccccc23)cc1 (centres undefined) -9.55%
